Source: PubChem BioAssay
GLS inhibitor: inhibitors of human glutaminase (GLS); O94925; actives 0.21% (n = 410,000); AID 624170; Potency, µM (series often up to 45.5 µM), most hits filed as inhibitors; GLS enzymatic activity, qHTS titration
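hKGA in 45 mM KH2PO4 (pH 8.2), 0.02% Tween-20 with compound, then 1mM L-Glutamine (stock as added) plus glutamate oxidase/HRP/Amplex red coupling mix. Fluorescence read initially and after 30 min at RT; signal change reflects glutamate formation.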
Pol kappa inh: blocks human DNA polymerase kappa activity; actives 0.53% (n = 400,000); purified Pol kappa, fluorescent DNA synthesis assay, 10 min; AID 588579; Potency, µM (doses to about 107 µM), most hits filed as inhibitors
Target sequence (Q9UBT6 whole entry, looked up): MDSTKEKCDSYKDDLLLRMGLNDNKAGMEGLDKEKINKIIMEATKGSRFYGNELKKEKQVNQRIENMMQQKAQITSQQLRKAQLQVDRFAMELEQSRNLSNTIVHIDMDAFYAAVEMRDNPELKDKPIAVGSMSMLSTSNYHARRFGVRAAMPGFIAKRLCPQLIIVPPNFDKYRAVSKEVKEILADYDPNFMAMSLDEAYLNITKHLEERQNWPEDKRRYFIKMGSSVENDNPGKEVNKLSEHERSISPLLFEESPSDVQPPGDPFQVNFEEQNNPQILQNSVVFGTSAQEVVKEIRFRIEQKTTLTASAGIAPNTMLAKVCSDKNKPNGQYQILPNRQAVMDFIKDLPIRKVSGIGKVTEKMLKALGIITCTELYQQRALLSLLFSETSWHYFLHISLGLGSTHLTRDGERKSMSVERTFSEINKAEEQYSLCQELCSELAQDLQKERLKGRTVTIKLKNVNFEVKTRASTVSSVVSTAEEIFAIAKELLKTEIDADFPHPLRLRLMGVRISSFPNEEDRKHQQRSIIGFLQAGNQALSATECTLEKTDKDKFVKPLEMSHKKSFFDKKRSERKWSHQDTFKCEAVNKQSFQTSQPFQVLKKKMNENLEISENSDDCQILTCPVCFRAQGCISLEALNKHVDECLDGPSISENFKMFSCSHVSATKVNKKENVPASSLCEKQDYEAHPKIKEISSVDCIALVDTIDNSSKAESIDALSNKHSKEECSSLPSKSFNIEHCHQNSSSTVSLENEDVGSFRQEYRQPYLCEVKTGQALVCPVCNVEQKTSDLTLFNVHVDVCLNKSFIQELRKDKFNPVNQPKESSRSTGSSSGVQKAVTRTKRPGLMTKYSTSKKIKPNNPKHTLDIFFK
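Here, compound and 10 nM enzyme are combined for 15 min at room temperature; adding 50 nM substrate (final) starts DNA synthesis, tracked by fluorescence at 0 and 10 min against buffer-only wells.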
Pol beta inh-1: DNA polymerase beta (human) inhibition; P06746; Pol beta primer extension/strand displacement, fluorescence kinetic; Potency, µM (titrated, usually from 114 µM), actives largely listed as inhibitors; actives 1.3% (n = 340,000); AID 485314
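Curves were derived by four-parameter Hill fits of normalized qHTS data. The kinetic fluorescent primer-extension read was taken at 0 and 10 min after 50 nM substrate, following a 15 min room-temperature preincubation of 10 nM enzyme with compounds.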
APE1 inh: inhibitors of human APE1 endonuclease. P27695. recombinant APE1, TAMRA/BHQ-2 abasic DNA cleavage fluorescence. Potency, µM (titrated, usually from 65.8 µM), usual class: inhibitors. actives 0.35% (n = 350,000); further: nearly all actives have a fitted effect of over 55% in size
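APE1 at 0.75 nM preincubated 15 min at room temperature with compound. Reaction then started with 50 nM double-stranded THF-abasic substrate labelled with TAMRA/BHQ-2, and 525/598 nm fluorescence read kinetically. Activity taken as third-minus-first read difference, normalized to DMSO and NSC13755 controls.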
POLI inh: inhibitors of human DNA polymerase iota | Q9UNA4 | Pol iota fluorescent replication assay, 10 min | Potency, µM (top dose mostly 115 µM), most hits filed as inhibitors | actives 1% (n = 390,000)
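Fluorescent replication assay read twice, at 0 min and 10 min after adding 50 nM (final) substrate. Enzyme (10 nM) and compounds were first incubated 15 min at room temperature; enzyme-free buffer wells were negative controls.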
POLH inh: blocks human DNA polymerase eta activity; actives 1.2% (n = 390,000); recombinant Pol eta, fluorescent DNA replication assay; Potency, µM (top dose mostly 114 µM), actives largely listed as inhibitors
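Pol eta (10 nM) was preincubated with compounds for 15 min at room temperature, after which fluorescent replication substrate (50 nM final) was added to start the reaction. Fluorescence was read kinetically at 0 and 10 min.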
Pol beta inh-2: Human Pol beta inhibitor hit validation; Potency, µM, actives largely listed as inhibitors; AID 540280; shares compounds with Pol beta inh-1; actives 87% (n = 250); Pol beta primer extension/strand displacement, fluorescence kinetic; calls by dose curve
Klenow counter: Klenow polymerase inhibition, pol beta selectivity check; 250 tested, under 10 active; AID 540300; Klenow exo- polymerase counter-screen, fluorescent DNA substrate; shares compounds with Pol beta inh-1; activity change, negative = inhibition, % at 57.1 µM
HIV RT counter: inhibits HIV-1 reverse transcriptase in counter-screen; HIV-1 RT polymerase activity, counter-screen; 250 tested, under 10 active; activity % (negative = inhibition, positive = activation), % at 57.1 µM; shares compounds with Pol beta inh-1
POLB valid: validation of human DNA polymerase beta inhibitors; shares compounds with Pol beta inh-1; radiolabeled primer extension gel assay, phosphorimager; inhibition, % at 10 µM; actives 91% (n = 110);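 active means inhibition at 10 µM of 30% or more; inconclusive means no clear call, values can overlap the other calls; inactive means inhibition at 10 µM under 30%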
Each line names hits and unclear results; the compound was inactive in the other large screens (follow-up assays come after a bar, where shown); ! = repeats disagree. Only some compounds are listed: those with a hit (about 2.4% of all), similar ones and a draw of the others. Unless noted, the call rests on the fitted dose curve; in most records, active means well fitted curve in the direction sought with a large enough effect; inconclusive means small, poorly fitted or top-dose-only effect, or another doubt; inactive means no such curve, though single readings can be large; an effect the other way counts as inactive or inconclusive.

CCCCOc1cc(NCc2ccccc2)c2ncn(C(C)C)c2c1	POLI inh inconclusive (no result: Pol beta inh-1)
O=C(Cc1cccs1)Nc1nnc(SCc2cccc3ccccc23)s1	Pol kappa inh 50.1µM, Pol beta inh-1 8.91µM, POLI inh 22.4µM, POLH inh inconclusive | Pol beta inh-2 28.2 | Klenow counter inactive | HIV RT counter inactive | POLB valid 71.0
O=C(NCC1CCCO1)c1ccc(N2C(=O)C3CCCCC3C2=O)cc1 (stereo unspecified)	none
O=[N+]([O-])c1ccc(-c2nc(Nc3ccc(O)cc3)c3ccccc3n2)cc1	none
N#Cc1c2nc3ccccc3nc2n2cc(NC(=O)c3ccc(F)cc3)ccc12	Pol kappa inh inconclusive, Pol beta inh-1 6.31µM, POLI inh inconclusive, POLH inh 35.5µM | Pol beta inh-2 10 | Klenow counter inactive | HIV RT counter inactive
Nc1c(C(=O)NC2CC2)sc2nc3c(c(-c4ccco4)c12)CC/C3=C/c1ccco1	GLS inhibitor 1.78µM, Pol kappa inh 0.708µM, Pol beta inh-1 0.631µM, POLI inh inconclusive, POLH inh 0.708µM | Pol beta inh-2 28.2 | Klenow counter inactive | HIV RT counter inconclusive | POLB valid 100.0
Cc1nn(C(C)C(=O)NC2CCC(C)CC2)c(=O)c2c1sc1ccccc12 (stereo unspecified)	Pol beta inh-1 inconclusive (no result: APE1 inh, POLH inh)
Cc1ccc(O)c(C(=O)c2cnn(C(=O)COc3ccc(Cl)cc3)c2)c1	Pol beta inh-1 5.62µM, POLH inh inconclusive | Pol beta inh-2 14.1 | Klenow counter inactive | HIV RT counter inactive
O=C1CCCC(O)=C1N=Nc1ccc2c(c1)OCO2	none
Cc1cc(C)n2nc(SCc3cc(=O)oc4cc(O)ccc34)nc2n1	Pol beta inh-1 12.6µM, APE1 inh inconclusive (no result: GLS inhibitor, Pol kappa inh, POLI inh, POLH inh) | Pol beta inh-2 22.4 | Klenow counter inactive | HIV RT counter inactive | POLB valid 83.8
Cc1ccccc1/C=N/Nc1nc2ccccc2[nH]1	none
COc1ccc2cc3cc(C(=O)Nc4ccc5c(c4)OCCO5)oc3nc2c1	Pol beta inh-1 12.6µM, POLI inh inconclusive, POLH inh 11.2µM | Pol beta inh-2 inconclusive | Klenow counter inactive | HIV RT counter inactive
C=CCn1c(SCc2cc(=O)n3ccsc3n2)nnc1C1CCCCC1	Pol kappa inh inconclusive, Pol beta inh-1 20µM, POLI inh 25.1µM, POLH inh 79.4µM | Pol beta inh-2 inconclusive | Klenow counter inactive | HIV RT counter inactive | POLB valid 87.3
COc1cc(NC(=O)c2cccs2)c(C(=O)OCC(=O)NCc2ccco2)cc1OC	Pol kappa inh 79.4µM, Pol beta inh-1 12.6µM, APE1 inh inconclusive, POLI inh inconclusive, POLH inh 10µM | Pol beta inh-2 31.6 | Klenow counter inactive | HIV RT counter inactive
COc1cc2nc(SCC(=O)Nc3c(C)cc(C)cc3C)n3nc(CCn4c(C)nc5ccccc54)nc3c2cc1OC	none (no result: APE1 inh, POLH inh)
CN(C(=O)CSc1nncn1-c1ccccc1)c1ccccc1	GLS inhibitor inconclusive
CCOC(=O)c1cc(-c2ccc([N+](=O)[O-])cc2)nc2c1c(=O)[nH]c(=O)n2Cc1ccccc1	GLS inhibitor inconclusive, Pol beta inh-1 2.51µM, POLI inh inconclusive, POLH inh 44.7µM | Pol beta inh-2 14.1 | Klenow counter inactive | HIV RT counter inactive
CCC(C(=O)NCCC(C)C)N(C(=O)Cn1nnc(-c2ccc(C)cc2)n1)c1cccc(O)c1 (stereo unspecified)	none (no result: APE1 inh)
CNc1ccc(Br)cc(C(=O)/C=C/c2cc(OC)ccc2OC)c1=O	Pol kappa inh inconclusive, Pol beta inh-1 12.6µM, POLI inh inconclusive, POLH inh 14.1µM | Pol beta inh-2 28.2 | Klenow counter inactive | HIV RT counter inactive | POLB valid 43.4
COc1ccc(N(C)C(=O)c2oc(=O)c3ccccc3c2-c2ccccc2)c(OC)c1	none
CC#CCOC(=O)C1=CCCN(C)C1	none (no result: GLS inhibitor, Pol beta inh-1, POLI inh, POLH inh)
CCCCOC(=O)Nc1ccc(S(=O)(=O)Nc2ncccn2)cc1	none
CCOc1ccccc1CNC(=O)C1CCN(c2nnc(C)c3c(C)n(-c4ccc(C)cc4)nc23)CC1	Pol beta inh-1 7.08µM!, POLH inh inconclusive | Pol beta inh-2 inconclusive | Klenow counter inactive | HIV RT counter inactive
O=C(Nc1cccc([N+](=O)[O-])c1)c1cc2ccccc2cc1O	Pol beta inh-1 17.8µM, APE1 inh 28.2µM, POLI inh 44.7µM, POLH inh inconclusive | Pol beta inh-2 28.2 | Klenow counter inactive | HIV RT counter inactive | POLB valid 97.7
O=C(Nc1ccc2nn(-c3ccccc3)nc2c1)c1ccc(Br)o1	Pol kappa inh inconclusive, Pol beta inh-1 20µM, POLI inh inconclusive, POLH inh 79.4µM | Pol beta inh-2 20 | Klenow counter inactive | HIV RT counter inactive
CCOC(=O)C1(C)CCN1C(=O)c1ccc2ccccc2c1 (stereo unspecified)	none (no result: Pol kappa inh, Pol beta inh-1, APE1 inh, POLI inh, POLH inh)
Cc1sc(NC(=O)c2sc3nc4c(C)cccc4cc3c2N)c(C#N)c1C	Pol beta inh-1 5.01µM, POLI inh inconclusive, POLH inh 2.82µM | Pol beta inh-2 8.91 | Klenow counter inactive | HIV RT counter inactive
O=C(NC1(C(=O)O)CCCC1)c1ccccc1	none (no result: Pol beta inh-1, APE1 inh)
CCCC(=O)N(Cc1cc(=O)[nH]c2ccccc12)c1ccc(OC)cc1	none
CCCCCn1c(N)c(-c2nc3ccccc3o2)c2c([N+](=O)[O-])nn(C)c(=O)c21	Pol beta inh-1 1.41µM, POLH inh inconclusive | Pol beta inh-2 11.2 | Klenow counter inactive | HIV RT counter inactive
Cn1cccc1Cc1nnc(SCC(N)=O)n1-c1ccc(F)cc1	none
CC(C)CN(C(=O)COC(=O)c1cc2c(s1)CCC2)C1CCS(=O)(=O)C1 (stereo unspecified)	GLS inhibitor inconclusive, Pol kappa inh 39.8µM, Pol beta inh-1 12.6µM, APE1 inh 12.6µM, POLI inh 20µM, POLH inh 3.55µM | Pol beta inh-2 22.4 | Klenow counter inactive | HIV RT counter inactive
O=C(O)c1ccc(-c2ccc(-c3ccccc3)cc2)s1	Pol beta inh-1 15.8µM, APE1 inh inconclusive (no result: GLS inhibitor, Pol kappa inh, POLI inh, POLH inh) | Pol beta inh-2 20 | Klenow counter inactive | HIV RT counter inactive
